13 compounds from PubChem BioAssay (NCI) can be followed below.

Test systems include DU-145 prostate; K-562 leukemia; MALME-3M melanoma; MDA-MB-231 breast; RXF 393 renal; SF-268 CNS; SF-295 CNS; SF-539 CNS; UACC-257 melanoma; M14 melanoma.
What all share (assay): NCI-60 one-dose screen, 48 h (100 = growth as untreated, 0 = no growth, -100 = all killed)
Conditions in all cases: 10 µM unless noted

Where “and” joins values, the source holds several entries; their conditions need not be identical. Identical values can stand only once. This is part of a sample that, as a whole, favours compounds with a hit. Of some 83,000 tested, about 20% had one in any assay.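 Results are percent growth after 48 hours of single-concentration exposure. 100 means growth as in untreated cells, lower positive values show inhibition; negative values down to -100 show cell death.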 A structure can be active in one record and inactive in another. Calls of active or inactive are those of the source. The calls were made as follows: active = growth percent below 10; inactive = the rest.

For `CCCCCN(CCCCC)CC(O)c1cc2c(c3ccccc13)CCCC2` (stereo not given), the growth in the assay with DU-145 prostate was 75.5% (inactive) and 80.2% (inactive); in the assay on K-562 leukemia, 23.5% (inactive) and 24.7% (inactive); with MALME-3M melanoma it was 65.4% (inactive) and 74.3% (inactive); in the assay with MDA-MB-231 breast, 8.63% (active) and 59.1% (inactive); in the assay with RXF 393 renal, 26% (inactive) and 87.5% (inactive); in the assay with SF-268 CNS it was 86.7% (inactive) and 80% (inactive). Further, the growth is 55.5% (inactive) in the assay with SF-295 CNS; 68.8% (inactive) and 52% (inactive) in the assay with SF-539 CNS; 71.9% (inactive) and 71.5% (inactive) in the assay on UACC-257 melanoma; 76.8% (inactive) and 72.4% (inactive) in the assay with M14 melanoma.

Take `CC(=O)Nc1ccc2cc3ccc(NC(C)=O)cc3nc2c1`: the growth in the assay with DU-145 prostate was 64.5% (inactive) and 38.2% (inactive); in the assay on K-562 leukemia it was 66% (inactive) and 98.4% (inactive); in the assay with MALME-3M melanoma it was 134% (inactive) and 94.6% (inactive); in the assay with MDA-MB-231 breast it was 65% (inactive) and 75.7% (inactive); in the assay on RXF 393 renal it was 82.7% (inactive) and 103% (inactive); in the assay with SF-268 CNS, 64.2% (inactive) and 57% (inactive). Further, the growth is 71.9% (inactive) and 57.9% (inactive) in the assay on SF-295 CNS; 96.4% (inactive) and 87.4% (inactive) in the assay with SF-539 CNS; 111% (inactive) and 118% (inactive) with UACC-257 melanoma; 88% (inactive) and 87.8% (inactive) with M14 melanoma.

With `CCN(CC)CCOc1ccc2c(c1)C(=O)c1cc(OCCN(CC)CC)ccc1-2`, the growth is 74.6% (inactive) and 64.7% (inactive) with DU-145 prostate; 41.7% (inactive) and -9.47% (active) with K-562 leukemia; 98.2% (inactive) and 80.2% (inactive) in the assay on MALME-3M melanoma; 65.5% (inactive) and 78.5% (inactive) with MDA-MB-231 breast; 71.4% (inactive) with RXF 393 renal; 75.1% (inactive) and 54.8% (inactive) with SF-268 CNS. The growth with SF-295 CNS is 82.6% (inactive) and 71.5% (inactive); in the assay on SF-539 CNS, 50% (inactive) and 38.4% (inactive); with UACC-257 melanoma it was 89.9% (inactive) and 88.6% (inactive); in the assay with M14 melanoma, 91.7% (inactive) and 83.4% (inactive).

`COc1ccccc1C(C)=O`: the growth was 107% (inactive) and 113% (inactive) with DU-145 prostate; 84.9% (inactive) and 106% (inactive) in the assay on K-562 leukemia; 114% (inactive) and 107% (inactive) in the assay with MALME-3M melanoma; 104% (inactive) and 117% (inactive) with MDA-MB-231 breast; 99.3% (inactive) and 121% (inactive) in the assay with RXF 393 renal; 92.7% (inactive) and 107% (inactive) in the assay with SF-268 CNS. The growth with SF-295 CNS is 106% (inactive); in the assay with SF-539 CNS, 105% (inactive) and 107% (inactive); in the assay on UACC-257 melanoma it was 107% (inactive) and 110% (inactive); in the assay with M14 melanoma, 105% (inactive) and 95.7% (inactive).

For the compound `CCN(CC)CCNc1ccc(C)c2sc3ccccc3c(=O)c12` (tested in a mixture with another compound), the growth was 36% (inactive) and 39.4% (inactive) with DU-145 prostate; 0.322% (active) and 13.3% (inactive) with K-562 leukemia; 30.9% (inactive) and 48.2% (inactive) with MALME-3M melanoma; 18.3% (inactive) and 24.8% (inactive) in the assay on MDA-MB-231 breast; -9.22% (active) and 16.4% (inactive) in the assay on RXF 393 renal; 36.2% (inactive) and 24.3% (inactive) with SF-268 CNS. Also, the growth in the assay on SF-295 CNS was 35.4% (inactive) and 40.9% (inactive); in the assay with SF-539 CNS it was 38.6% (inactive) and 32% (inactive); in the assay on UACC-257 melanoma, -52.9% (active) and -51.9% (active); with M14 melanoma it was -50.9% (active) and -40.5% (active).

Turning to `Cc1cc(O)c2c(c1)C(=O)c1cc(O)cc(O)c1C2=O`, the growth in the assay on DU-145 prostate was 87.2% (inactive) and 104% (inactive); with K-562 leukemia, 75.9% (inactive) and 87.9% (inactive); with MALME-3M melanoma, 54.4% (inactive) and 94.1% (inactive); in the assay with MDA-MB-231 breast it was 78.7% (inactive) and 87.3% (inactive); in the assay on RXF 393 renal, 90.7% (inactive) and 107% (inactive); in the assay on SF-268 CNS, 89.8% (inactive) and 97.6% (inactive). For the same compound, the growth was 82.8% (inactive) and 94.9% (inactive) in the assay with SF-295 CNS; 93.1% (inactive) and 86% (inactive) with SF-539 CNS; 84.8% (inactive) and 92.2% (inactive) with UACC-257 melanoma; 110% (inactive) and 93.6% (inactive) in the assay on M14 melanoma.

Regarding `CCOc1ccc2cc(-c3nn(CC4CCNCC4)c4ncnc(N)c34)ccc2c1`, the growth was 108% (inactive) and 57.5% (inactive) in the assay with DU-145 prostate; 59.3% (inactive) and -8.9% (active) in the assay on K-562 leukemia; 73.7% (inactive) and -54.7% (active) in the assay on MALME-3M melanoma; 86.5% (inactive) and 15.6% (inactive) in the assay on MDA-MB-231 breast; 55.4% (inactive) and 18% (inactive) with RXF 393 renal; 80.6% (inactive) and 41.1% (inactive) with SF-268 CNS. For the same compound, the growth with SF-295 CNS is 108% (inactive) and 74.5% (inactive); in the assay on SF-539 CNS it was 77.4% (inactive) and 40.2% (inactive); in the assay on UACC-257 melanoma it was -52.9% (active); with M14 melanoma, 91.5% (inactive) and -42.6% (active).

Take `COc1c(/C(C)=N/N=c2sc(C(C)=O)nn2-c2ccc(Cl)cc2)c(Oc2ccccc2)c(OC)c2occc12`: the growth was 110% (inactive) and 109% (inactive) in the assay with DU-145 prostate; 93.9% (inactive) and 101% (inactive) in the assay on K-562 leukemia; 102% (inactive) and 101% (inactive) in the assay on MALME-3M melanoma; 107% (inactive) and 101% (inactive) in the assay with MDA-MB-231 breast; 113% (inactive) in the assay with RXF 393 renal; 101% (inactive) and 87% (inactive) with SF-268 CNS. The growth with SF-295 CNS is 95.8% (inactive) and 105% (inactive); in the assay on SF-539 CNS it was 103% (inactive) and 93.7% (inactive); in the assay on UACC-257 melanoma, 106% (inactive) and 113% (inactive); with M14 melanoma, 113% (inactive) and 96.2% (inactive).

Turning to `CC(C)Oc1ccc2cc(-c3nn(CC4CCNCC4)c4ncnc(N)c34)ccc2c1`, the growth is 107% (inactive) and 40.4% (inactive) in the assay on DU-145 prostate; 43.1% (inactive) and -68.4% (active) with K-562 leukemia; 73.7% (inactive) and -77.1% (active) with MALME-3M melanoma; 60.5% (inactive) and -42.9% (active) with MDA-MB-231 breast; 39.3% (inactive) and -73.3% (active) in the assay on RXF 393 renal; 88.4% (inactive) and 1.08% (active) in the assay on SF-268 CNS. Further, the growth in the assay with SF-295 CNS was 97.8% (inactive) and -54.6% (active); in the assay on SF-539 CNS it was 73.1% (inactive) and -83.1% (active); in the assay on UACC-257 melanoma, -81.8% (active); with M14 melanoma, 5.7% (active) and -84.7% (active).

Take `CC(/C=N/N1C(=O)c2ccccc2C1=O)c1ccccc1` (stereo not given): the growth is 115% (inactive) in the assay with DU-145 prostate; 106% (inactive) with K-562 leukemia; 101% (inactive) with MALME-3M melanoma; 108% (inactive) in the assay with MDA-MB-231 breast; 101% (inactive) in the assay with RXF 393 renal; 117% (inactive) in the assay on SF-268 CNS. Further, the growth in the assay with SF-295 CNS is 90.9% (inactive); in the assay with SF-539 CNS, 106% (inactive); in the assay on UACC-257 melanoma, 90.5% (inactive); in the assay on M14 melanoma it was 108% (inactive).

Consider `CCOc1ccc2c(S(=O)(=O)O)cccc2c1[N+](=O)[O-]`, for which the growth is 104% (inactive) and 116% (inactive) in the assay with DU-145 prostate; 101% (inactive) and 88.4% (inactive) in the assay with K-562 leukemia; 106% (inactive) and 101% (inactive) in the assay with MALME-3M melanoma; 106% (inactive) and 110% (inactive) in the assay on MDA-MB-231 breast; 114% (inactive) and 100% (inactive) in the assay with RXF 393 renal; 99.1% (inactive) and 96.2% (inactive) in the assay with SF-268 CNS. In addition, the growth was 104% (inactive) and 107% (inactive) in the assay on SF-295 CNS; 102% (inactive) and 107% (inactive) in the assay on SF-539 CNS; 114% (inactive) and 100% (inactive) with UACC-257 melanoma; 108% (inactive) and 99.6% (inactive) in the assay on M14 melanoma.

Take `CC1CCCC(=O)O1` (stereo not given): the growth was 106% (inactive) and 107% (inactive) in the assay on DU-145 prostate; 104% (inactive) and 108% (inactive) in the assay on K-562 leukemia; 104% (inactive) with MALME-3M melanoma; 103% (inactive) and 111% (inactive) in the assay with MDA-MB-231 breast; 101% (inactive) and 112% (inactive) in the assay with RXF 393 renal; 102% (inactive) and 111% (inactive) in the assay with SF-268 CNS. Also, the growth with SF-295 CNS is 99.5% (inactive) and 102% (inactive); in the assay on SF-539 CNS it was 100% (inactive) and 94.7% (inactive); in the assay with UACC-257 melanoma, 104% (inactive) and 98.9% (inactive); in the assay with M14 melanoma, 101% (inactive) and 105% (inactive).

As to `CCN(CC)CCCC(C)Nc1cnc(C(=O)Nc2cc(F)cc3cccnc23)cn1` (stereo not given), the growth in the assay with DU-145 prostate was 63.3% (inactive) and -82.2% (active); with K-562 leukemia, 3.95% (active) and 4.95% (active); in the assay on MALME-3M melanoma, -8.34% (active) and -76.1% (active); with MDA-MB-231 breast, 59.4% (inactive) and -55% (active); with RXF 393 renal it was 33.8% (inactive) and -84.4% (active); with SF-268 CNS it was 51.9% (inactive) and -92.1% (active). Further, the growth in the assay with SF-295 CNS was 71.2% (inactive) and 3.03% (active); with SF-539 CNS, 83.1% (inactive) and 8.22% (active); in the assay with UACC-257 melanoma, 76.8% (inactive) and -12.4% (active); with M14 melanoma it was 21.9% (inactive) and -5.6% (active).
